A selection: hits, their analogues and other compounds. The true share with any hit is near 3%.
ROMK primary: human ROMK K+ channel modulation, primary screen; 130,000 compounds, 2% hits; P48048; Tet-inducible ROMK, thallium flux fluorescence; actives lie on both sides; B-score at 10 µM;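 active = signal ratio slope over the read window, or its plate-corrected B-score, at least 3 SD from the plate mean, either direction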;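 also: B-score of the F/F0 ratio slope over 7 to 12 s after thallium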
Target sequence (P48048 whole entry, looked up): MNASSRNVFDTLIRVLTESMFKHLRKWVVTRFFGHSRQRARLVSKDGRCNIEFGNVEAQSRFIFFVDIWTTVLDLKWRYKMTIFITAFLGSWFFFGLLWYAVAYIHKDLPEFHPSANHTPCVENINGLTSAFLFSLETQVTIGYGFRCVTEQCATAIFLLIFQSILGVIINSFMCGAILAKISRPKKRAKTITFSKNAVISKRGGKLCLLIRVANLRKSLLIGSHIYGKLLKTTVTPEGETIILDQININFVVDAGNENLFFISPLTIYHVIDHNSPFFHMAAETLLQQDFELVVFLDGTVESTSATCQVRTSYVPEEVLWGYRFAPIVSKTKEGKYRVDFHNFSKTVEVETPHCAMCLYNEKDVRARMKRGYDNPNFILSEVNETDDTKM
L929 necroptosis: blocks zVAD induced death of L929 cells; 220,000 compounds, 0.38% hits; viability rescue, % at 10 µM; L929 zVAD necroptosis rescue, ATP luminescence, 24 h; with zVAD 60 µM; AID 1377;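 active = activation, scaled between plate controls, above about 75%, limit read from the data; inactive = activation under that limit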;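 also: 0% = zVAD with DMSO and 100% = DMSO alone without zVAD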
14-3-3 Bad PPI: disrupts binding of bovine 14-3-3 zeta to phospho-Bad peptide. P63103. TR-FRET 14-3-3zeta/Dy647-pBad peptide displacement, 1 h. inhibition, % at 21.7 µM. 220,000 compounds, 0.71% hits;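 active = inhibition above about 70%, limit read from the data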;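 also: 0% = full 14-3-3 plus peptide FRET controls and 100% = background without 14-3-3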
Target sequence (P63103 whole entry, looked up): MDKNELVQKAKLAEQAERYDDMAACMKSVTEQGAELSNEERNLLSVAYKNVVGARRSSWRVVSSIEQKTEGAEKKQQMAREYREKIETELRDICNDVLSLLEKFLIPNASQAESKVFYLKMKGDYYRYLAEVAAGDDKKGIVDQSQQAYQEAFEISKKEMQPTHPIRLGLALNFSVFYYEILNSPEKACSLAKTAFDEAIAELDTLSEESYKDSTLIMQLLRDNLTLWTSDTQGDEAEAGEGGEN
m-calpain inh: inhibitors of pig calpain II; 220,000 compounds, 0.37% hits; inhibition, % at 16 µM; AID 1236; purified calpain II, fluorogenic peptide substrate, 30 min;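 active = inhibition above about 50%, limit read from the data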
TNF necrop inh: blocks TNF-alpha induced death of Jurkat FADD-/- cells | Jurkat FADD-/- TNF necroptosis rescue, ATP luminescence, 24 h; 0 = TNF only, 100 = no-TNF cells | 220,000 compounds, 0.068% hits | activation (protection from cell death), % at 10 µM | AID 463075;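 active = activation, meaning protection from cell death, of at least 50% relative to plate controls; inactive = activation below 50%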;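 also: necroptosis triggered by 40 ng/mL TNF-alpha added together with compound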
HMGR II inh: E. faecalis class II HMG-CoA reductase inhibition; purified E. faecalis HMGR, NADPH absorbance 340 nm kinetic; inhibition, % at 10 µM; 190,000 compounds, 0.41% hits; AID 1066;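 active = inhibition above a set limit, the median over all tested compounds plus 3 SD, cut at about 9.5% in these data; inconclusive = no clear call, values can overlap the other calls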;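 also: enzyme runs in reverse so mevalonate oxidation gives rising NADPH absorbance; 0% = complete reaction with DMSO and 100% = background rate lacking mevalonate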
ROMK hit retest: human ROMK channel modulation, retest confirmation. AID 1917. 3,000 compounds, 54% hits. normalized thallium flux (F/F0 slope) at 10 µM. ROMK thallium flux, fluorescence ratio; stronger effect = lower value. shares compounds with ROMK primary;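 active = Flux at 10 µM at least 3 SD below or above vehicle control mean in one or both replicates; inconclusive = no clear call, values can overlap the other calls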
Active calls of the source: *; i = inactive; ? = inconclusive; · = no result shown; ! = not active in a repeat.

SMILES | ROMK primary | L929 necroptosis | 14-3-3 Bad PPI | m-calpain inh | TNF necrop inh | HMGR II inh | ROMK hit retest
CCOC(=O)c1c(/N=C/c2ccc(C)cc2O)sc2c1CCC2 | -2.4* | 2 | 2 | -6 | 2 | 2 | 0.039*
CCn1c(CNc2cccc(Cl)c2)nnc1SCC(=O)OC1CCCCC1 | · | 0 | -2 | -20 | -4 | -3 | 0.062*
COC(=O)c1ccc(-c2nc3ccccc3[nH]2)cc1 | -0.55 | 0 | 2 | i | -11 | -4 | ·
Cc1ccc(C(=O)NNC(=S)Nc2cccc(Cl)c2Cl)cc1[N+](=O)[O-] | 4.3* | 0 | -10 | -45 | -1 | 0 | 0.091
CCCCOc1ccc(CC(=O)NO)cc1 | · | 64 | -4 | 8 | -6 | -2 | 0.081
CCOC(=O)C1CCN(C(=O)Nc2cc(Cl)cc(Cl)c2)CC1 | 0.61 | 1 | 8 | 15 | 2 | · | ·
CCOC(=O)c1ccc2nc(NC(=O)c3ccco3)sc2c1 | · | 0 | 12 | 16 | -7 | -3 | ·
CCc1ccc(NC(=O)CN(c2ccccc2)S(=O)(=O)N(C)C)cc1 | -0.22 | 1 | 57 | -44 | 1 | -4 | ·
O=c1nc(NCc2ccccc2Cl)cn[nH]1 | · | 0 | -3 | 2 | -1 | 1 | ·
CC1(C)CN(c2cccc(Br)c2)C1=O | 2.1* | 1 | 7 | 12 | 2 | 0 | 0.073
Cc1ccc(NC(=O)N2CCCN(Cc3ccc(F)cc3)C2)cc1C | -4* | 1 | -6 | -23 | 2 | 2 | 0.056*
Cc1cccc(C)c1NC(=O)COC(=O)c1ccc([N+](=O)[O-])o1 | 0.014 | 4 | -20 | -56 | 1 | -1 | ·
Cc1ccc(OCCCN2CCCC2)c(C)c1 | -0.085 | 0 | 24 | -5 | 1 | -4 | ·
Cn1nc(-c2ccc(Cl)cc2)cc1NC(=O)CCCC(=O)O | · | 0 | -13 | -19 | 1 | · | ·
Cc1ccc(NC(=O)COc2ccccc2CNC(C)(C)CC(C)(C)C)cc1 | -3.6* | -1 | -7 | 1 | -1 | -1 | 0.05*
O=C(OC1C2CCC1C1CN(CCc3ccccc3)CC12)c1ccccc1 (centres undefined) | -3.1 | 0 | -1 | -2 | 3 | 2 | ·
CC1(C)Cc2c(C#N)c(N3CCN(C(=O)c4ccccc4Cl)CC3)nc(-c3ccco3)c2CS1 | -1.8* | 1 | 4 | -158 | -1 | 3 | 0.089
CN1CCN(CCCNC(=O)c2ccc(CSCc3cccc(Cl)c3)o2)CC1 | -0.91 | 0 | 1 | 1 | 0 | -1 | ·
O=C(Nc1nc(-c2cccc([N+](=O)[O-])c2)cs1)C(c1ccccc1)c1ccccc1 | · | 0 | -3 | -149 | -4 | 4 | ·
O=C(Nc1ccc([N+](=O)[O-])cc1)Nc1nc(-c2ccc(Cl)s2)cs1 | · | 2 | 22 | 2 | 2 | -3 | ·
Cn1c(C(=O)NCCN2CCc3ccccc3C2)cc2c(=O)n(C)c3ccccc3c21 | · | 0 | -5 | -45 | -3 | -5 | ?
CCCn1c(NC(=O)c2ccc(Cl)c(S(=O)(=O)N3CCCC3)c2)nc2ccccc21 | -0.5 | 63 | -3 | -70 | -7 | 3 | ·
O=C(Nc1cccc([N+](=O)[O-])c1)c1ccncc1 | · | 0 | 6 | 4 | 1 | -5 | ·
O=C(Nc1ccccc1C(=O)Nc1nnc(C(F)(F)F)s1)c1ccccc1Cl | · | 5 | -6 | 20 | -13 | · | 0.061*
O=C(COC(=O)c1cccc(NS(=O)(=O)/C=C/c2ccccc2)c1)Nc1ccccc1OC(F)F | · | 1 | 3 | -15 | -1 | -2 | ·
SMILES | ROMK primary | L929 necroptosis | 14-3-3 Bad PPI | m-calpain inh | TNF necrop inh | HMGR II inh | ROMK hit retest
O=c1nc(/C=C/c2cc([N+](=O)[O-])ccc2Cl)cc(C(F)(F)F)[nH]1 | -6* | 0 | -7 | -24 | -10 | 0 | 0.04*
N#CC1=C(N)NC(SCc2ccccc2)=C(C#N)C12CCCC2 | -1.1 | · | -11 | 40 | -5 | -1 | ·
N#C/C(=C\c1ccc(OCc2cccc(C(=O)O)c2)cc1)C(=O)NCc1ccco1 | · | 2 | 10 | -1 | 4 | · | 0.039*
NC(=O)C1CCN(c2ncnc3c2c(-c2ccccc2)cn3-c2ccccc2)CC1 | · | -1 | -6 | -26 | -9 | -4 | 0.063*
Cc1ccccc1C=Nc1ccccc1C(N)=O | 2.8* | 1 | 7 | -447 | -3 | 0 | 0.087
CN(CCCC(=O)Nc1ccncc1)S(=O)(=O)c1ccc(Cl)cc1 | -3.4* | 1 | 6 | -8 | -1 | -1 | 0.065*
O=[N+]([O-])c1ccc(Sc2n[nH]c(-c3ccc(Cl)cc3Cl)n2)nc1 | · | 0 | 4 | 11 | -1 | -3 | 0.06*
Cc1cc(C(=O)CSc2n[nH]c(N)n2)c(C)n1-c1ccc2c(c1)OCO2 | -0.58 | 0 | -10 | -18 | -1 | 5 | ·
O=C1C(Br)=Cc2cccc3cccc1c23 | · | 1 | -3 | -17 | -4 | · | 0.049*
O=C(COC(=O)c1cncc(Br)c1)NC1CCCC1 | · | 2 | -10 | -7 | 2 | -1 | ·
C#CCOCCOCCOCCNc1nc(N2CCN(C(=O)C(Cc3cc4ccccc4[nH]3)n3cc(C(N)Cc4ccc(O)cc4)nn3)CC2)nc(N2CCN(C(=O)C(Cc3cc4ccccc4[nH]3)n3cc(C(N)Cc4ccc(O)cc4)nn3)CC2)n1 (centres undefined) | · | -1 | -24 | -37 | 0 | -4 | ·
Cc1ccc(N2CS(=O)(=O)/C(=C/N(C)C)C2=O)cc1 | · | 2 | 9 | -2 | -2 | -3 | 0.082
COc1ccc(OC)c(C2=C[N+](=O)C(C)(C)C(C)(C)N2[O-])c1 | 4.6* | 0 | 4 | 23 | -1 | -3 | 0.088
Cc1cc(N2CCCCC2)nc(N2CCCCC2)n1 | -0.5 | 1 | 1 | -6 | 2 | 0 | ·
Cc1cccc(Nc2nc3c(S(=O)(=O)c4ccccc4)nnn3c3ccccc23)c1 | 0.01 | 0 | 22 | -479 | 1 | -4 | 0.082
Cc1cccc(N2CCN(Cc3nc(-c4cccc(Oc5ccccc5)c4)oc3C)CC2)n1 | 0.34 | 1 | -8 | 4 | 2 | -3 | ·
N#Cc1c(N)n(-c2cccc(O)c2)c2nc3ccccc3nc12 | · | 68 | 1 | -327 | -4 | · | ·
Cc1nc(Cl)c2c(n1)N(CC(N)=O)C(=O)CO2 | -0.46 | 0 | 5 | -4 | 1 | -3 | ·
CCCS(=O)(=O)c1c(S(=O)(=O)CCC)c2cnccn2c1C(=O)c1ccc(CC)cc1 | -4.1* | 0 | 5 | -16 | 0 | -3 | 0.066*
CC(=O)N1C(=O)C(=C2C=C(C)OC(C)=C2)c2ccccc21 | · | 71 | -2 | -72 | -1 | -4 | 0.062*
